Env fusion inh – inhibitors of HIV Env-mediated cell fusion | inhibition, % at 12.3 µM | HeLa-JRFL Env/CEM21 cell fusion, luciferase | 1.1% of 360,000 active;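 active = mean replicate inhibition score of at least 50 and every replicate individually at or above 50; inconclusive = only one of the two criteria met; inactive = mean below 50 and not all replicates reaching 50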
MITF TRPM1 HTS – activators of MITF-driven TRPM1 promoter activity in SK-MEL-5 cells. SK-MEL-5 TRPM1-promoter luciferase, 24 h; % of positive control, neutral wells = 0. 0.75% of 300,000 active. activation, % at 12.5 µM;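 active = mean activation of at least 80% with every replicate also reaching 80%; inconclusive = mean reaches 80% but some replicate falls short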
Wnt bcat act – activates Wnt/beta-catenin signaling in a reporter cell assay. activator, plate reader. activation, % at 9.35 µM. 1.2% of 300,000 active. AID 743398; in the data active = activation above about 30%, passing the limit was not always enough; inconclusive = no clear call, values can overlap the other calls
F508del corr – correctors of CFTR F508del function in bronchial epithelial cells | CFBE cells, YFP halide quenching; stimulated with forskolin plus potentiator P3; % fluorescence drop versus neutral controls | 0.36% of 350,000 active | activity (quench increase), % at 7.58 µM;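 active = mean added fluorescence quench of at least 8% versus neutral control, with both replicates also reaching 8%; inconclusive = only one of the mean or replicate conditions met; inactive = mean below 8% and not both replicates reaching 8%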;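 also: cells transiently co-express mutant CFTR-F508del with the halide-sensitive YFP; corrector assay measuring rescue of mutant channel to the surface after 24 h compound exposure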
GSIS activator – GLuc luminescence reporter in INS-1E cells, primary screen for activators of glucose-dependent secretion of insulin. 0.61% of 370,000 active. INS-1E GLuc reporter insulin secretion, 2-3 h. activation, % at 16.6 µM;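 active = lowest replicate activation of at least 40%, so every replicate reaches that level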
Large screens that a line does not name were inactive; [ ] = remark or other dose. Shown are actives, neighbours in structure and some others; about 2.7% of the full set was active somewhere.

O=C(NC1CC(=O)N(c2ccccc2)C1)C(=O)c1c[nH]c2ccccc12 (stereo not drawn)	Env fusion inh 61.5
Clc1cc2nc(-c3cccnc3Cl)[nH]c2cc1Cl	MITF TRPM1 HTS 89.0, Wnt bcat act 47.5 (no result: F508del corr)
Cc1ccc(C(=O)CSc2nsc(C)c2C#N)cc1	none (no result: Env fusion inh, Wnt bcat act, F508del corr, GSIS activator)
COc1ccc(C(C(=O)NC2CCCCC2)N(C(=O)CCl)c2ccc(OC)cc2)cc1 (stereo not drawn)	none (no result: Env fusion inh, Wnt bcat act, F508del corr, GSIS activator)
CCn1c(C)nc2cc(C(=O)NN=Cc3ccccc3OC(F)F)ccc21	MITF TRPM1 HTS 90.4
COCC(=O)Nc1nnc(-c2ccc(C(C)(C)C)cc2)s1	MITF TRPM1 HTS 90.6
CCC(C)(C)NC(=O)C(c1sccc1C)N(Cc1ccco1)C(=O)c1csnn1 (stereo not drawn)	Env fusion inh 55
CCCCC1(CO)C(=O)N(c2ccccc2)N(c2ccccc2)C1=O	none (no result: MITF TRPM1 HTS)
COc1ccc(CN2C[C@@H](C)[C@H](OC)CN(C)C(=O)c3ccc(NC(C)=O)cc3OC[C@H]2C)cc1	none (no result: Env fusion inh, MITF TRPM1 HTS, Wnt bcat act, GSIS activator)
Cc1noc(C)c1S(=O)(=O)N(C)C[C@H]1OCCCC[C@@H](C)Oc2ccc(NC(=O)Nc3cccc4ccccc34)cc2C(=O)N([C@@H](C)CO)C[C@@H]1C	none (no result: MITF TRPM1 HTS, Wnt bcat act)
CCOC(=O)C1=CN(Cc2ccco2)S(=O)(=O)NC1c1ccc(C(F)(F)F)cc1 (stereo not drawn)	F508del corr 8.1
CCCC(=O)N1CC2(C1)CN(C(=O)C1CCCCC1)[C@H](CO)c1[nH]c3cc(OC)ccc3c12	none (no result: Env fusion inh, MITF TRPM1 HTS, Wnt bcat act)
O=[N+]([O-])c1ccc(COn2nnc3ccccc32)cc1	none
COc1ccccc1-c1ccc2c(c1)C(C)(Cc1ccc(Cl)cc1)C(=O)N2 (stereo not drawn)	none (no result: MITF TRPM1 HTS, GSIS activator)
COC(=O)C1CCN(c2cc(Cl)nc(N)n2)CC1	GSIS activator 48
O=C(C[C@@H]1CC[C@@H]2[C@H](COC[C@H](O)CN2C(=O)c2ccc3c(c2)OCO3)O1)NCCN1CCCC1	none (no result: Env fusion inh, MITF TRPM1 HTS, Wnt bcat act)
Cc1ccc(S(=O)(=O)N(C)C[C@H]2Oc3cc(C#Cc4ccccc4)ccc3S(=O)(=O)N([C@@H](C)CO)C[C@H]2C)cc1	none (no result: MITF TRPM1 HTS, Wnt bcat act, F508del corr)
CON(C)C(=O)CC1(CN(Cc2ccccc2)C(=O)OC(C)(C)C)CCCCC1	none
Nc1c(C(=O)N2CCCCC2)sc(=S)n1-c1ccccc1	none (no result: Wnt bcat act, F508del corr)
Cc1ccc(S(=O)(=O)NCc2ccccc2)cc1C(=O)N1CCN(S(=O)(=O)c2ccccc2)CC1	none
CC(O)CNc1nc2ccccc2n1-c1ncnc2sc3c(c12)CCC3 (stereo not drawn)	Env fusion inh 60 (no result: F508del corr, GSIS activator)
CC1(C)C(c2ccccn2)=[N+]([O-])C(C)(C)N1O	none (no result: Env fusion inh, Wnt bcat act, F508del corr, GSIS activator)
CC1C/C(=C/c2ccncc2)C(=O)/C(=C/c2ccncc2)C1 (stereo not drawn)	Env fusion inh 81.4
N#C[C@H]1[C@@H](c2ccccc2/C=C/c2ccccc2)[C@@H](CO)N1S(=O)(=O)c1ccccc1	none (no result: Env fusion inh, MITF TRPM1 HTS, Wnt bcat act)
O=C(Nc1ccc(F)cc1)N[C@H]1CC[C@@H](CCNS(=O)(=O)c2ccccc2F)O[C@H]1CO	none (no result: MITF TRPM1 HTS, Wnt bcat act)
O=C(Nc1ccon1)c1ccc(N2CCCCC2)c([N+](=O)[O-])c1	MITF TRPM1 HTS 91.3
Clc1ccc(-c2cc(CSc3ccccc3)on2)cc1	MITF TRPM1 HTS 126.9 (no result: Env fusion inh, F508del corr, GSIS activator)
O=C(Nc1ccccc1)OCC1COC(c2ccccc2)(c2ccccc2)O1 (stereo not drawn)	Wnt bcat act 48.8 (no result: GSIS activator)
CCC(=O)c1ccc(OCC(=O)Nc2ccc3c(c2)OCCO3)cc1	none
CNC(=O)C[C@@H]1CC[C@@H]2[C@H](COc3ccc(NC(=O)C(C)C)cc3C(=O)N2C)O1	none (no result: MITF TRPM1 HTS, Wnt bcat act)
CCCC#Cc1cnc2c(c1)C(=O)N([C@@H](C)CO)C[C@@H](C)[C@H](CN(C)C(=O)c1cccnc1)O2	none (no result: MITF TRPM1 HTS, Wnt bcat act)
Nc1nnc(CC(=O)N/N=C/c2ccc(-c3cccc(C(=O)O)c3)o2)s1	Wnt bcat act 38
COc1ccc(S(=O)(=O)N(C)C[C@@H]2Oc3ccc(NC(=O)C4CCCCC4)cc3CC(=O)N([C@H](C)CO)C[C@@H]2C)cc1	Env fusion inh 74.3[16.7 µM] (no result: MITF TRPM1 HTS, Wnt bcat act)
COc1cccc(NC(=O)CSc2nnc(Cc3cccs3)n2-c2ccc(C)cc2)c1	Env fusion inh 84 (no result: Wnt bcat act, F508del corr)
Cc1nc2ccc(NC(=O)c3ccc(Cl)c(S(=O)(=O)N(C)c4ccccc4)c3)cc2s1	Env fusion inh 73.6 (no result: F508del corr)
CCN=C1S/C(=C\c2ccc(O)c(OCC)c2)C(=O)N1CC	GSIS activator 56.9 (no result: F508del corr)
CC(=O)O[C@H]1C(=O)[C@@]2(C)C([C@H](OC(=O)c3ccccc3)[C@]3(O)C[C@H](OC(=O)[C@H](O)[C@@H](NC(=O)c4ccccc4)c4ccccc4)C(C)=C1C3(C)C)[C@]1(OC(C)=O)CO[C@@H]1C[C@H]2O (stereo partly drawn)	F508del corr 17.9 (no result: Env fusion inh, MITF TRPM1 HTS)
Cc1ccc(-c2nc(CS(=O)(=O)CC(=O)N3CCCCCC3)c(C)o2)cc1	Env fusion inh 51.1 (no result: MITF TRPM1 HTS, GSIS activator)
COc1ccc2nc(SCc3cccc(C)c3)nc(C)c2c1	Wnt bcat act 48 (no result: F508del corr)
Cc1ccnc(NS(=O)(=O)c2ccc(NC(=O)CCc3ccccc3)cc2)n1	GSIS activator 42
Cc1ccc2[nH]c(=O)c(CN(CCc3ccccc3)C(c3nnnn3Cc3ccco3)C(C)C)cc2c1 (stereo not drawn)	Env fusion inh 72.0, Wnt bcat act 35.9
COc1ccc(S(=O)(=O)Nc2ccc3c(c2)CC(=O)N([C@@H](C)CO)C[C@H](C)[C@H](CN(C)Cc2ccc(C(=O)O)cc2)O3)cc1	none (no result: MITF TRPM1 HTS, Wnt bcat act)
CCc1ccc(Nc2n[n+](-c3ccccc3)c(-c3c(Cl)cccc3Cl)s2)cc1	Env fusion inh 69.6
C[C@@H]1CN([C@H](C)CO)C(=O)c2cc(NS(=O)(=O)c3ccccc3)ccc2O[C@@H](C)CCCCO[C@@H]1CN(C)C(=O)c1ccccc1	none (no result: MITF TRPM1 HTS, Wnt bcat act)
CC(CCN1CCC(CN2C(=S)NCC2Cc2ccccc2)CC1)c1ccccc1 (stereo not drawn)	Env fusion inh 66
O=C(/C=C/c1ccc(Cl)cc1)NC(=S)Nc1ccc(NC(=O)c2ccco2)cc1	GSIS activator 50 (no result: Wnt bcat act, F508del corr)
COc1ccc(CN(C)C[C@@H]2Oc3ccc(NS(=O)(=O)c4c(C)noc4C)cc3CC(=O)N([C@H](C)CO)C[C@H]2C)cc1	none (no result: MITF TRPM1 HTS, Wnt bcat act)
CC1=C(C(=O)N(C)C)CC(CC(=O)NCc2cccc3ccccc23)C(=O)N1CCCN1CCCC1=O (stereo not drawn)	F508del corr 8.3 (no result: MITF TRPM1 HTS)
CC1(C)CC(=O)C=C(c2ccc(F)cc2OCc2ccccc2)C1	Env fusion inh 77
CN1CCN(C2=CC3=CC(=C(C#N)C#N)CCC3CC2)CC1 (stereo not drawn)	none (no result: Env fusion inh, Wnt bcat act, F508del corr, GSIS activator)
CC1(C(=O)NCC2CCCCC2)CCN1CCc1ccccc1 (stereo not drawn)	GSIS activator 80 (no result: MITF TRPM1 HTS)
CCN1CCN(C2=CC3=CC(=C(C#N)C#N)CCC3CC2)CC1 (stereo not drawn)	none (no result: Env fusion inh, Wnt bcat act, F508del corr, GSIS activator)
CCN1CCN(c2cc(C)c3cc(NC(=O)c4cc(OC)cc(OC)c4)ccc3n2)CC1	Wnt bcat act 32
O=C(Cc1ccc(Br)cc1)Nc1nc2ccccc2[nH]1	none
COc1cc(NC(=O)CN2C(=O)C(=O)N(CC(C)C)C2=O)cc(OC)c1	GSIS activator 43
Cc1ccc(-c2nnc(N3CCN(C(=O)COc4ccccc4)CC3)c3ccccc23)cc1	Env fusion inh 68 (no result: Wnt bcat act, F508del corr, GSIS activator)
c1ccc(Cn2nnc3c(NCc4ccc5c(c4)OCO5)nc(C4CC4)nc32)cc1	none (no result: Env fusion inh, Wnt bcat act, F508del corr, GSIS activator)
O=C1NC(=O)C2(CCCCC2C2CCCCC2)N1 (stereo not drawn)	GSIS activator 62 (no result: Env fusion inh)

Assay outcomes deposited in PubChem BioAssay by Broad Institute.
